This is part of a sample that, as a whole, favours compounds with a hit. Of some 83,000 tested, about 20% had one in any assay.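 Single-concentration screen, 48 h exposure, 96-well plates. Endpoint: percent growth. Below 10 = active.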 The source made the active and inactive calls.
Tests used:
Experiment in all cases: NCI-60 one-dose screen, 48 h (100 = growth as untreated, 0 = no growth, -100 = all killed)
[1] = system: HCT-15 colon; details: 10 µM unless noted
[2] = system: HT29 colon; details: 10 µM unless noted
[3] = system: SNB-75 CNS; details: 10 µM unless noted
[4] = system: U251 CNS; details: 10 µM unless noted
[5] = system: PC-3 prostate; details: 10 µM unless noted
[6] = system: UACC-62 melanoma; details: 10 µM unless noted
[7] = system: LOX IMVI melanoma; details: 10 µM unless noted
[8] = system: SK-MEL-28 melanoma; details: 10 µM unless noted
[9] = system: SK-MEL-2 melanoma; details: 10 µM
[10] = system: EKVX NSCLC; details: 10 µM unless noted
[11] = system: SN12C renal; details: 10 µM unless noted
[12] = system: UO-31 renal; details: 10 µM unless noted
[13] = system: TK-10 renal; details: 10 µM unless noted
[14] = system: CAKI-1 renal; details: 10 µM unless noted
[15] = system: CCRF-CEM leukemia; details: 10 µM unless noted
[16] = system: MOLT-4 leukemia; details: 10 µM unless noted
[17] = system: SK-MEL-5 melanoma; details: 10 µM unless noted
[18] = system: ACHN renal; details: 10 µM unless noted
[19] = system: A498 renal; details: 10 µM unless noted
[20] = system: SNB-19 CNS; details: 10 µM unless noted

Measured: growth

CCN(CCN(C)C)C(=O)CNCc1cc(C(N)=O)ccn1
inactive: [1] 102% | [2] 80% | [3] 98.6% | [4] 87.5% | [5] 79.5% | [6] 105% | [7] 99.5% | [8] 110% | [9] 94.8% | [10] 104% | [11] 98.8% | [12] 93.2% | [13] 96.4% | [14] 105% | [15] 93.6% | [16] 99.8%

COC(=O)[C@]12CC[C@@H](C)[C@H](C)[C@@H]1C1=CC[C@@H]3[C@@]4(C)C(C#N)=CC(C)=C4CC[C@@]3(C)[C@]1(C)CC2
inactive: [1] 89.5% | [2] 73.7% | [3] 84.5% | [4] 87.2% | [5] 68.9% | [17] 86.3% | [6] 69.3% | [7] 92.1% | [8] 91.4% | [9] 82.9% | [10] 92.8% | [11] 93.3% | [12] 84.8% | [13] 99.2% | [18] 79% | [14] 76.8% | [15] 16% | [16] 78.8%

CN1CCN(Cc2ccc(NC(=O)c3[nH]ncc3Nc3ncnc4sc5c(c34)CCCC5)cc2)CC1
active: [1] -69.3% | [2] -36.9% | [3] -94.2% | [4] -84.2% | [5] -77.8% | [17] -99.9% | [6] 4.67% | [7] -91.7% | [8] -78.9% | [9] -53.7% | [10] -71.2% | [11] -44.2% | [12] -82.9% | [13] -96.6% | [19] -60.5% | [15] -16.2% | [16] -62.5%

CN(C[C@@H]1COCCO1)S(=O)(=O)Nc1ccc2ccc3ncc(-c4cnn(C)c4)cc3c(=O)c2c1
inactive: [1] 26% | [2] 51.3% | [20] 80.7% | [4] 37.4% | [5] 45.6% | [17] 36% | [6] 36.2% | [7] 30.1% | [8] 59.7% | [10] 52.9% | [11] 38.9% | [13] 37.2% | [18] 22.2% | [15] 34.9% | [16] 21.1%
active: [12] 8.44% | [14] 7.99% | [19] -19%

Cn1nccc1Nc1nccc(-c2ccn([C@H](CO)c3ccc(Cl)c(F)c3)c(=O)c2)n1
inactive: [1] 94.1% | [2] 19.9% | [20] 94.1% | [4] 86.2% | [5] 111% | [17] 70.7% | [7] 58.5% | [8] 16.9% | [10] 93% | [11] 107% | [12] 68% | [13] 67.4% | [18] 90.8% | [14] 79.9% | [19] 70.5% | [15] 99.8% | [16] 96%
active: [6] 9.88%

CC(=O)C(C(C)=O)C(c1ccccc1)C(C(C)=O)C(C)=O
inactive: [1] 100% | [2] 98.5% | [20] 102% | [4] 93.5% | [5] 89.8% | [17] 97.2% | [6] 98.2% | [7] 94.4% | [8] 103% | [9] 100% | [10] 96.9% | [11] 98.9% | [12] 90.9% | [13] 98.1% | [18] 106% | [19] 105% | [15] 93.5% | [16] 104%

COc1cc2nccc(Oc3ccc(NC(=O)Nc4cc(C)on4)c(Cl)c3)c2cc1OC
active: [2] -9.07% | [17] -19.7% | [7] -2.96% | [12] -15.3% | [13] -15.8% | [14] 2.09% | [19] -35.9% | [16] 7.51%
inactive: [1] 18.3% | [20] 32.8% | [4] 28.2% | [5] 21.1% | [6] 11.5% | [8] 23.2% | [10] 37.6% | [11] 11.6% | [18] 13.7% | [15] 22.3%

COc1ccc2c(OCc3nnc4ccc(-c5ccccc5)nn34)ccnc2c1
active: [7] 2.5% [2.5 µM]
inactive: [1] 96.9% [2.5 µM] | [2] 94.1% [2.5 µM] | [20] 106% [2.5 µM] | [4] 110% [2.5 µM] | [5] 96.9% [2.5 µM] | [17] 91.9% [2.5 µM] | [6] 108% [2.5 µM] | [8] 111% [2.5 µM] | [10] 104% [2.5 µM] | [11] 104% [2.5 µM] | [12] 74.6% [2.5 µM] | [13] 93.7% [2.5 µM] | [18] 97.2% [2.5 µM] | [14] 74.6% [2.5 µM] | [15] 102% [2.5 µM] | [16] 72.7% [2.5 µM]

COc1ccc(-c2ccc3ncc4c(c3c2)n(-c2ccc(N3CCNCC3)c(C(F)(F)F)c2)c(=O)n4C)cn1
active: [1] -78.6% | [2] -78.2% | [20] -74.2% | [4] -85.5% | [5] -84.1% | [17] -92.4% | [6] -74.7% | [7] -82% | [8] -76.6% | [10] -77.1% | [11] -80.7% | [12] -90.9% | [13] -90.2% | [18] -97.5% | [14] -94.8% | [19] -79.2% | [15] -47.1% | [16] -50.8%

C=CC(=O)N(C)[C@H]1C[C@H]2OC(C)(C1OC)n1c3ccccc3c3c4c(c5c6ccccc6n2c5c31)C(=O)NC4 (stereo not given in full)
inactive: [5] 17.5% | [10] 17.9% | [18] 12.9%
active: [1] -46.5% | [2] 3.17% | [20] -1.51% | [4] -35.8% | [17] -94.3% | [6] -28.1% | [7] -55.6% | [8] 5.52% | [9] -24.6% | [11] 6.85% | [12] -30.5% | [13] -2.16% | [19] -38.7% | [15] -7.8% | [16] -40.1%

C[C@@H](NC(=O)c1ncnc(N)c1Cl)c1ncc(C(=O)Nc2cc(C(F)(F)F)c(Cl)cn2)s1
active: [6] -0.831% | [8] 9.63%
inactive: [1] 86.4% | [2] 20.1% | [20] 94.7% | [4] 75.9% | [5] 93.7% | [17] 51.2% | [7] 36.5% | [10] 101% | [11] 82.6% | [12] 52.8% | [13] 77.4% | [18] 74.5% | [14] 74.2% | [15] 78.5% | [16] 70.8%

O=c1[nH]c(N2CCOCC2)nc2scc(-c3ccccc3)c12
inactive: [1] 99% | [2] 86.8% | [20] 106% | [4] 69.5% | [5] 94.6% | [6] 99.2% | [7] 100% | [8] 110% | [9] 81.8% | [10] 53.3% | [11] 107% | [12] 83.1% | [13] 86.6% | [18] 99.3% | [19] 104% | [15] 101% | [16] 90.5%

N#Cc1c(C(F)(F)F)cc(Nc2ccc3nc(NCCN4CCCC4)oc3c2)n2c1nc1ccccc12
inactive: [1] 56.6% | [20] 85.2% | [4] 89% | [5] 52.1% | [17] 69.8% | [6] 78.1% | [7] 62.3% | [8] 72.8% | [9] 83.8% | [10] 73.6% | [11] 55.6% | [12] 66.6% | [13] 79.5% | [18] 83% | [14] 74.1% | [19] 52.8% | [15] 11% | [16] 56.7%
active: [2] 5.45%

Nc1c(C(=O)c2ccccc2)sc2nc(-c3cccs3)ccc12
active: [2] 5.02%
inactive: [1] 24.7% | [20] 36.1% | [4] 17.6% | [5] 23% | [17] 17.5% | [6] 11.8% | [7] 44.8% | [8] 72.6% | [9] 44.2% | [10] 60.8% | [11] 44.9% | [12] 48.7% | [13] 56.7% | [18] 54.3% | [14] 38.5% | [15] 19.1% | [16] 28.1%

O=C(COc1ccc(/C=C2\Cc3ccc(Cl)cc3C2=O)cc1)Nc1nccs1
inactive: [1] 98.5% | [2] 108% | [20] 83.8% | [4] 108% | [5] 96% | [17] 99.3% | [6] 95.3% | [7] 93% | [8] 122% | [10] 110% | [11] 95.7% | [12] 28.7% | [13] 138% | [18] 92.7% | [14] 90.1% | [19] 127% | [15] 59.5% | [16] 51.7%

COc1cc(Nc2c(C#N)cnc3cc(OCCCN4CCN(C)CC4)c(OC)cc23)c(Cl)cc1Cl
active: [6] 9.83%
inactive: [1] 57.5% | [2] 10.3% | [20] 70.4% | [4] 65% | [5] 84.7% | [17] 62.5% | [7] 33.1% | [8] 19.3% | [10] 54.9% | [11] 51.9% | [12] 38.1% | [13] 29.8% | [18] 27.3% | [14] 31% | [19] 78.3% | [15] 38.9% | [16] 33.3%

CC[n+]1c(/C=C/C=C2\N(C)c3ccccc3C2(C)C)sc2ccccc21
active: [1] 6.66% | [2] 6.94% | [17] -89.7% | [7] 2.76% | [9] -16.2% | [11] 5.6% | [18] 7.97% | [15] 3.17% | [16] -19.1%
inactive: [4] 10.8% | [5] 17.4% | [6] 12.4% | [8] 37.1% | [10] 10.9% | [12] 12.6% | [13] 21.5% | [19] 12.3%

Source: PubChem BioAssay (NCI)
